Compound activity from PubChem.
Rows were chosen to be rich in hits. Some 21% of all compounds tested hit in one or more screens of this group.
Pf growth 48h = P. falciparum growth inhibition at 48 hours (one generation) | P. falciparum luciferase growth in erythrocytes, 48 h | Potency, µM (highest dose often 28.7 µM), usual class: inhibitors | 310,000 compounds, 5.9% hits | AID 504832
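In quantitative HTS format, infected erythrocytes bearing luciferase-reporter parasites were treated for a single generation at 37 C. Luminescence after adding detection reagent served as the growth measure.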
NS1 inh = inhibitors of influenza NS1 protein function; Potency, µM (series often up to 46.1 µM); 270,000 compounds, 0.4% hits; AID 2326; calls by dose curve; note: actives are rising curves; nearly all actives have a fitted effect of over 50% in size
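A cell-based growth assay was used: compounds that relieve NS1-induced slow growth of budding yeast raise OD600. Assay medium was yeast nitrogen base with ammonium sulphate and -URA supplement, pH 6.0, with 2% galactose.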
Pf growth 96h = inhibits malaria parasite growth, 96 h | AID 504834 | Potency, µM (titrated, usually from 28.7 µM), hits mostly inhibitors | 320,000 compounds, 6.9% hits | P. falciparum luciferase reporter growth, 96 h
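Delayed-death screen, second-generation endpoint: infected erythrocytes, 2% hematocrit, 0.05% parasitemia final; 96 hours at 37 C, 5% CO2; luciferase detection reagent; luminescence decrease equals reduced growth.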
CHX counter = counter-screen hit for Shiga toxin inhibitors, cycloheximide. max response, %. AID 2314. 300,000 compounds, 12% hits. cell reporter, cycloheximide protein synthesis inhibition counterscreen; in the data active = max response mostly above about 13%, no sharp cut-off; inactive = mostly below about 14%; note: read at 38.3 µM for the half of the compounds with a filed dose
Shiga toxin inh = inhibitors of Shiga toxin in Vero cells. Vero cells, Shiga toxin protein synthesis inhibition reporter. inhibition, % at 38.7 µM. 290,000 compounds, 9.2% hits; in the data active = inhibition mostly above about 28%, no sharp cut-off; inactive = mostly below about 43%
Each line names hits and unclear results; the compound was inactive in the other large screens. Unless noted, calls come from the whole dose curve; as a rule, active = well fitted inhibition curve with a large enough effect; inconclusive = small, poorly fitted or top-dose-only effect, or another doubt; inactive = no such curve, though single readings can be large or run the other way.

CN(C)S(=O)(=O)c1ccc(NC(=O)N2CCN(c3ccccc3Cl)CC2)cc1	Pf growth 48h 13.1µM, Pf growth 96h inconclusive
C[N+]1(CC#CC(O)(c2ccccc2)c2ccccc2)CCCC1	Pf growth 48h inconclusive, Pf growth 96h 5.2µM
CC1=NN(C(N)=S)C(C)(C)C1	none
CCCCCCCNC(=O)C1(CC2CC(c3cccc(Br)c3)=NO2)CCNCC1 (centres undefined)	Pf growth 48h inconclusive, Pf growth 96h 12µM, CHX counter 8.2, Shiga toxin inh 33
c1ccc(-c2csc(Nc3cccnc3)n2)cc1	CHX counter 54, Shiga toxin inh 118
CC(=O)n1cc([C@H]2C=C(C(=O)N3CCN(Cc4ccc5c(c4)OCO5)CC3)O[C@@H](OCCCCO)C2)c2ccccc21	Pf growth 48h 0.93µM, Pf growth 96h inconclusive
COC(=O)C(Cc1ccccc1)NS(=O)(=O)c1ccc(F)cc1Br (centres undefined)	none
CSc1cccc(NC(=O)c2cccc3cccnc23)c1	CHX counter 34, Shiga toxin inh 98
COc1cccc(NC(=S)N2CCC(c3ccc(C)cc3)C2)c1 (centres undefined)	CHX counter 30, Shiga toxin inh 82
COc1cccc(NC(=O)CN(C)C(=O)CCCc2nc3ccccc3c(=O)[nH]2)c1	none (no result: NS1 inh, CHX counter, Shiga toxin inh)
CCOC(=O)N1CCN(C(=O)C(NC(=O)c2ccc(C(C)(C)C)cc2)C(C)C)CC1 (centres undefined)	Pf growth 48h 9.3µM, Pf growth 96h inconclusive (no result: NS1 inh, CHX counter, Shiga toxin inh)
Cc1ccc(C(NC(=O)c2ccccc2)C(Cl)(Cl)Cl)cc1 (centres undefined)	Pf growth 48h 11.7µM, Pf growth 96h inconclusive
O=C(CCc1ccccn1)N1CCCC(CNS(=O)(=O)c2cccs2)C1 (centres undefined)	Pf growth 96h inconclusive
O=C(c1ccco1)N1CCN(c2ccc(Cl)cc2)CC1	CHX counter 36.7, Shiga toxin inh 78.5
CCc1nnc(NC(=O)c2csc3c2CCC(C)C3)s1 (centres undefined)	none
COc1cccc(C(=O)OC(C)C(=O)Nc2ccc3c(c2)OCO3)c1 (centres undefined)	none (no result: NS1 inh, CHX counter, Shiga toxin inh)
COc1cccc(-c2nn(-c3ccccc3)cc2CO)c1	CHX counter 33, Shiga toxin inh 60 (no result: Pf growth 96h)
COc1cc(NC(=O)CCc2ccccc2)nc(OC)n1	CHX counter 35, Shiga toxin inh 48
O=C(NCCCN1CCCC1=O)c1ccc(S(=O)(=O)Nc2cccc(C(F)(F)F)c2)cc1	none (no result: NS1 inh, CHX counter, Shiga toxin inh)
Cc1cccc(-c2oc3ccccc3c2-c2ccc3c(c2)OCO3)c1	Pf growth 48h inconclusive, Pf growth 96h 9.3µM
COc1cccc(NC(=O)c2ccc(C(=O)c3ccccc3)o2)c1	Pf growth 96h inconclusive, CHX counter 37.6, Shiga toxin inh 92.9 (no result: NS1 inh)
O=C(/C=C/c1ccc(O)c(O)c1)c1ccc(O[C@@H]2O[C@H](CO)[C@@H](O)[C@H](O)[C@H]2O)c(O)c1O	none (no result: Pf growth 48h, NS1 inh, Pf growth 96h)
Clc1ccc(C2=CSC3=NCCN23)cc1Cl	Pf growth 48h inconclusive, Pf growth 96h inconclusive
Cn1c(CC(=O)NNC(=O)c2ccc(F)cc2Cl)nc2ccccc21	Pf growth 48h inconclusive (no result: NS1 inh, CHX counter, Shiga toxin inh)
Cc1ccnc(SCCn2c(N3CC(C)CC(C)C3)nc3c2c(=O)n(C)c(=O)n3C)n1 (centres undefined)	none
O=C(/C=C/c1cccc([N+](=O)[O-])c1)N1CCN(c2ccccn2)CC1	Pf growth 96h inconclusive
CCCCn1c(N)c(N(CC(C)C)C(=O)CCNC(=O)c2ccc(Cl)cc2)c(=O)[nH]c1=O	none (no result: NS1 inh, CHX counter, Shiga toxin inh)
COc1ccc(-c2nc(Cn3c(SCc4ccc(C)cc4)nc4ccncc43)c(C)o2)cc1OC	Pf growth 96h inconclusive, CHX counter 48, Shiga toxin inh 101 (no result: Pf growth 48h)
CCc1ccc(N(CC(=O)NCCc2ccccc2)C(=O)CCC(=O)Nc2ccccn2)cc1	none
Cc1ccc(NC(=O)N/C=C/c2ccccc2)cc1	CHX counter 24, Shiga toxin inh 42
Cn1c(=O)c2c(nc(N3CCCCCC3)n2Cc2cccc3ccccc23)n(C)c1=O	Pf growth 48h inconclusive
CCc1ccc(C(=O)COC(=O)CNC(=O)c2ccc(N3C(=O)c4ccccc4C3=O)cc2)cc1	Pf growth 96h 15µM
CC(NC(=O)CN1C(=O)NC2(CCc3ccccc32)C1=O)c1ccc2c(c1)OCCO2 (centres undefined)	none (no result: NS1 inh, CHX counter, Shiga toxin inh)
CCOC(=O)C1CCCN(C(=O)c2cccc(S(=O)(=O)N(C)c3ccc(C)cc3)c2)C1 (centres undefined)	Pf growth 48h 13.1µM, Pf growth 96h inconclusive (no result: NS1 inh, CHX counter, Shiga toxin inh)
Cc1ccc(C)c(NC(=O)CN(C)C(=O)C2CCN(C(=O)Nc3ccccc3)CC2)c1	none (no result: NS1 inh, CHX counter, Shiga toxin inh)
O=C1NN=C(c2ccccc2)CC1c1ccc(Cl)cc1Cl (centres undefined)	Pf growth 96h inconclusive (no result: NS1 inh)
CCOc1ccc(NS(=O)(=O)c2ccc(C(=O)N(C)CC(=O)Nc3ccc(C)cc3)cc2)cc1	Pf growth 48h inconclusive (no result: NS1 inh, CHX counter, Shiga toxin inh)
C/C(CC(=O)NC12CC3CC(CC(C3)C1)C2)=N\NC(=O)c1ccc(C)cc1	CHX counter 10.5, Shiga toxin inh 17.6
COc1cc(/C=N/Nc2nc(Nc3ccccc3)nc(N3CCOCC3)n2)ccc1OC(=O)c1ccco1	Pf growth 48h inconclusive, Pf growth 96h inconclusive (no result: NS1 inh)
CS(=O)(=O)CCC(C(=O)Nc1ccc2c(c1)OCO2)N1Cc2ccccc2C1=O (centres undefined)	CHX counter 20
CC(=O)Nc1ccc(S(=O)(=O)n2nc(C)cc2C)cc1	Pf growth 96h 0.928µM
CCOc1ccccc1NC(=O)CN(c1cc(C)cc(C)c1)S(=O)(=O)c1c(C)noc1C	Pf growth 96h inconclusive (no result: Pf growth 48h)
COc1ccc(-c2nn(-c3ccccc3)cc2/C=N/Nc2ccc3ccccc3n2)cc1OC	Pf growth 48h 2.62µM, Pf growth 96h 2.33µM, CHX counter 33.7, Shiga toxin inh 79.8
COc1cccc(C(=O)CN(C(=O)c2ccc(Cl)c(Cl)c2)N2C(=O)C3CCCCC3C2=O)c1 (centres undefined)	Pf growth 96h inconclusive (no result: Pf growth 48h)
CCOc1cccc(NC(=O)C2CC(=O)N(c3ccc(F)cc3)C2)c1 (centres undefined)	Pf growth 96h inconclusive
O=C(CN1CCN(CC(=O)Nc2ccccc2Cl)CC1)Nc1ccc2c(c1)OCCO2	Pf growth 48h inconclusive
O=C(Nc1ccccc1Oc1cccnc1)C1CCCN(C/C=C/c2ccccc2)C1 (centres undefined)	Pf growth 48h 5.2µM, Pf growth 96h inconclusive
C=CCNC(=O)c1ccc(CN(c2ccc(OCC)cc2)S(=O)(=O)c2ccc(C)cc2)cc1	Pf growth 48h 7.38µM
O=C(C1CCN(c2ccc(N3CCOCC3)nn2)CC1)N1CCN(c2ccc(F)cc2)CC1	Pf growth 96h inconclusive, Shiga toxin inh 71
OCC#Cc1cnc2ccccc2c1	Pf growth 96h inconclusive, CHX counter 26
C/C(=N\NC(=O)c1n[nH]c2c1CCC2)c1ccco1	CHX counter 26
O=C(Nc1ccc(Cl)cc1)Nc1cc([N+](=O)[O-])ccc1F	Pf growth 48h inconclusive
